Bioassay records from PubChem BioAssay.
In the library only some 2.4% were active in any assay of this set; here they are far more common.
POLK inh: inhibitors of human DNA polymerase kappa. purified Pol kappa, fluorescent DNA synthesis assay, 10 min. AID 588579. 0.53% of 400,000 active. Potency, µM (series often up to 107 µM), hits mostly inhibitors. Q9UBT6
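Readout: fluorescence, taken kinetically at 0 and 10 min. Conditions: 10 nM Pol kappa, 15 min RT compound preincubation, 50 nM substrate final. Controls: enzyme-free buffer wells.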
Pol eta inh: blocks human DNA polymerase eta activity; AID 588591; 1.2% of 390,000 active; recombinant Pol eta, fluorescent DNA replication assay; Q9Y253; Potency, µM (top dose mostly 114 µM), hits mostly inhibitors
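Pol eta at 10 nM preincubated with compounds 15 min at room temperature; reaction started with fluorescent substrate (50 nM final) and read kinetically at 0 and 10 min.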
FEN1 inhibitor: blocks human flap endonuclease 1; P39748; Recombinant FEN1 flap cleavage, fluorescence, 15 min; Potency, µM (top dose mostly 114 µM), actives largely listed as inhibitors; 0.35% of 390,000 active; further: nearly all actives have a fitted effect of over 65% in size
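Compounds are tested as a concentration series against 10 nM FEN1; after a 15 min room-temperature preincubation, 50 nM substrate starts cleavage, with plate reads at 0 and 15 min. Normalized responses are fitted by a Hill equation.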
WRN inhibitor: WRN helicase (human) inhibition | WRN helicase unwinding, fluorescent forked duplex, kinetic | Potency, µM (titrated, usually from 114 µM), most hits filed as inhibitors | 0.46% of 360,000 active | AID 651768; further: nearly all actives have a fitted effect of over 55% in size
Target sequence (Q14191 whole entry, looked up): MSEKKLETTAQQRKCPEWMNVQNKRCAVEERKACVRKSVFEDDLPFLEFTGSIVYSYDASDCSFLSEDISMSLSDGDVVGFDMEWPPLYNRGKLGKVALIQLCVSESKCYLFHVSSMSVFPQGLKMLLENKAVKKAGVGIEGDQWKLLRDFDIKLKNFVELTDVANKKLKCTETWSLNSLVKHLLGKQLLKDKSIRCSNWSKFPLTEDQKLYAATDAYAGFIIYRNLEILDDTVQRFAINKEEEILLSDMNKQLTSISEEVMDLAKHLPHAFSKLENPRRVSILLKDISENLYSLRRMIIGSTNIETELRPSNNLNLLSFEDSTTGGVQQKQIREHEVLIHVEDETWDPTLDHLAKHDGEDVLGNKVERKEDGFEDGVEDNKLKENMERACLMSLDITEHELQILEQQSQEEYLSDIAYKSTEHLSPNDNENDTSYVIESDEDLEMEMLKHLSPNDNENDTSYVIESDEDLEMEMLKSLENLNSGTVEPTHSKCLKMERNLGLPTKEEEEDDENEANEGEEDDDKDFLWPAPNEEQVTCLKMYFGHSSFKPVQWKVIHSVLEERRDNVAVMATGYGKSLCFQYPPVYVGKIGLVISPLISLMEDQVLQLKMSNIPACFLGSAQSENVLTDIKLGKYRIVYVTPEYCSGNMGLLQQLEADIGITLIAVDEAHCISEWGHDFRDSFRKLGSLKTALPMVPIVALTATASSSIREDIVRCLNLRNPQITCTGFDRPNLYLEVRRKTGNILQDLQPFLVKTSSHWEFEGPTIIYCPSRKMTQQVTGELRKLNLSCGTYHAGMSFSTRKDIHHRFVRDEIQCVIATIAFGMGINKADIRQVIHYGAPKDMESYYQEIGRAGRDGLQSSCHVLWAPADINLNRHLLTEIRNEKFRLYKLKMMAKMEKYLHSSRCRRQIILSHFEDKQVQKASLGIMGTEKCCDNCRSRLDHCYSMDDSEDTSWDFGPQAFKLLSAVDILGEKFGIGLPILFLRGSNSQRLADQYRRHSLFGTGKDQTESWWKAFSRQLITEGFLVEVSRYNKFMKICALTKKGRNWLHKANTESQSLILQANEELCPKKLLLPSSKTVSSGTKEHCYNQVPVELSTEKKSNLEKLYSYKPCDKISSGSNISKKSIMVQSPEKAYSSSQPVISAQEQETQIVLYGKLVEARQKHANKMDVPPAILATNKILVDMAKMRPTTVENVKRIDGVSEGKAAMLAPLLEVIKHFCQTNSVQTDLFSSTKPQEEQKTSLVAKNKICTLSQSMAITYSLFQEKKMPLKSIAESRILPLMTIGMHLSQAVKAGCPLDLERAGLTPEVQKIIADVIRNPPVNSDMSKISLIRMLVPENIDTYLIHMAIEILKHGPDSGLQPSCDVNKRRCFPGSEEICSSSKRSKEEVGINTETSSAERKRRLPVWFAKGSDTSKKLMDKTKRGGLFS
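WRN at 20 nM final was preincubated with compound for 15 min at room temperature; reaction started with 100 nM forked duplex oligonucleotide carrying fluorophore and quencher plus 2 mM ATP (final). Unwinding followed kinetically by red fluorescence (ex 525/em 598 nm).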
Pol beta inh: DNA polymerase beta (human) inhibition; P06746; Pol beta primer extension/strand displacement, fluorescence kinetic; Potency, µM (highest dose often 114 µM), hits mostly inhibitors; 1.3% of 340,000 active; AID 485314
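Pol beta (10 nM) and compounds were preincubated 15 min at room temperature, then 50 nM substrate (final) started primer extension/strand displacement. Reads were taken at 0 and 10 min; concentration-response data were fitted to a four-parameter Hill equation.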
Pol iota inh: DNA polymerase iota (human) inhibition; Q9UNA4; Pol iota fluorescent replication assay, 10 min; Potency, µM (series often up to 115 µM), most hits filed as inhibitors; 1% of 390,000 active
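Fluorescent replication assay read twice, at 0 min and 10 min after adding 50 nM (final) substrate. Enzyme (10 nM) and compounds were first incubated 15 min at room temperature; enzyme-free buffer wells were negative controls.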
Each line names hits and unclear results; the compound was inactive in the other large screens; ! = not confirmed by another sample. The call rests on the fitted dose curve; in most records, active means well fitted curve in the direction sought with a large enough effect; inconclusive means small, poorly fitted or top-dose-only effect, or another doubt; inactive means no such curve, though single readings can be large; an effect the other way counts as inactive or inconclusive.

CCc1nc2c(OCc3c(C)noc3C)cccn2c1N(C)C(=O)C(C)C	none (no result: POLK inh, Pol eta inh, FEN1 inhibitor, Pol beta inh, Pol iota inh)
Cc1cc(N)ccc1-n1c(C)ccc1C	none
CS(=O)(=O)c1ccc(C(=O)OCC(=O)Nc2ccc(OC(F)(F)F)cc2)cc1[N+](=O)[O-]	none (no result: Pol eta inh, WRN inhibitor, Pol beta inh)
Cc1ccc(N2CC(C(=O)Nc3ccc(S(=O)(=O)NCC4CCCO4)cc3)CC2=O)cc1 (configuration not stated)	Pol beta inh 56.2µM, Pol iota inh inconclusive
Cc1sc(NC(=O)C2c3ccccc3Oc3ccccc32)c(C(=O)OC(C)C)c1C	none (no result: WRN inhibitor)
O=[N+]([O-])c1cc2c(cc1CN1CCN(CCOCCO)CC1)OCO2	POLK inh inconclusive, FEN1 inhibitor inconclusive, Pol iota inh 7.9µM
O=C(Cc1coc2cc3c(cc12)CCC3)OCc1cc(=O)n2c(n1)sc1ccccc12	POLK inh 89µM, Pol eta inh 10µM, Pol beta inh 10µM, Pol iota inh inconclusive
COc1ccc2c(c1)C1OCCC1C(c1ccco1)N2 (configuration not stated)	Pol iota inh 79.4µM (no result: Pol beta inh)
O=C(CSCc1ccc(F)cc1)N1CCc2c([nH]c3ccccc23)C1c1ccc(F)cc1 (configuration not stated)	none (no result: WRN inhibitor)
Cc1ccc(-n2c(SCC(=O)Nc3ccc4c5c(cccc35)CC4)nc(O)cc2=O)cc1	Pol beta inh 35µM
CC(=O)N(O)c1ccc(/C=C2\C=Cc3ccccc32)cc1	none (no result: Pol eta inh, WRN inhibitor, Pol beta inh)
Cc1ccc2nc3c(cc(S(=O)(=O)c4ccccc4)c(=N)n3Cc3ccco3)c(=O)n2c1	Pol beta inh 7.9µM
COc1cc(C=C(C#N)C(=O)c2ccccc2)cc(OC)c1OC	none (no result: POLK inh, Pol eta inh, FEN1 inhibitor, Pol beta inh, Pol iota inh)
CCc1cc2cc3c(cc2nc1SCC(=O)Nc1c[nH]c(=O)[nH]c1=O)OCO3	none
CCN(c1ccccc1C)S(=O)(=O)c1nnc(NC(=O)c2ccco2)s1	POLK inh inconclusive, Pol eta inh 50µM, Pol beta inh inconclusive, Pol iota inh inconclusive
CC(C)S(=O)(=O)C1=NSC2=NC(=O)/C(=C\c3ccc(-c4ccccc4)o3)C(=N)N21	POLK inh inconclusive, Pol eta inh 18µM, FEN1 inhibitor inconclusive, WRN inhibitor inconclusive, Pol beta inh 79µM
CCN(CC)c1ccc2cc(-c3nc(-c4ccccc4)no3)c(=O)oc2c1	Pol eta inh inconclusive (no result: WRN inhibitor)
Cc1cccc2c1-c1sc(C(=O)NCc3ccccc3Cl)cc1CO2	none (no result: WRN inhibitor)
O=C(Nc1ccc2nc(-c3cccs3)[nH]c2c1)c1ccco1	Pol eta inh inconclusive, Pol beta inh 31.6µM, Pol iota inh inconclusive
CC1=NN(c2nc(-c3ccc(C)cc3)cs2)C(=O)C1N=Nc1cccc(C)c1 (configuration not stated)	Pol beta inh inconclusive
O=C1C(=Cc2cn(-c3ccccc3)nc2-c2ccc(OCc3ccccc3F)cc2)SC(=S)N1CCS(=O)(=O)O	WRN inhibitor 31.6µM (no result: POLK inh, Pol eta inh, FEN1 inhibitor, Pol beta inh, Pol iota inh)
COc1cc(C(=O)Nc2ccc3[nH]c(=O)sc3c2)cc(OC)c1OC	none (no result: WRN inhibitor)
Cc1cc(S(=O)(=O)N2CCCC2)ccc1OCC(=O)NCc1ccco1	Pol beta inh 25.1µM, Pol iota inh inconclusive
O=C(COC(=O)c1cccc2ccccc12)Nc1ncc(C(F)(F)F)cc1Cl	none
COc1cc(/C=N/NC(=O)Cc2ccc(Br)cc2)cc(OC)c1O	Pol beta inh 22µM
COc1cc(/C=N/NC(=O)c2cc3ccccc3cc2O)ccc1OCCN1CCCCC1	FEN1 inhibitor inconclusive, Pol beta inh 79.4µM, Pol iota inh inconclusive
CCN(c1ccc(C)cc1C)S(=O)(=O)c1nnc(NC(=O)c2ccc(F)cc2)s1	Pol beta inh 18µM, Pol iota inh inconclusive (no result: WRN inhibitor)
Cc1ccccc1NC(=O)NNC(=O)COc1ccc2ccccc2c1	WRN inhibitor inconclusive, Pol beta inh 15.8µM, Pol iota inh inconclusive
Cn1nc([N+](=O)[O-])nc1S(C)(=O)=O	POLK inh inconclusive, Pol beta inh 89µM, Pol iota inh inconclusive
COc1cc(OC)c(NC(=O)c2cnn(-c3ccccc3)c2-n2cccc2)cc1Cl	Pol beta inh 50.1µM, Pol iota inh inconclusive (no result: WRN inhibitor)
CC(C)(C)c1cc(=O)n(-c2ccccc2)[nH]1	Pol eta inh inconclusive, Pol beta inh inconclusive, Pol iota inh 7.1µM
COc1ccccc1-c1nc2c(c(SCC(=O)Nc3ccccc3F)n1)Cc1c(CO)cnc(C)c1O2	Pol beta inh 79µM (no result: WRN inhibitor)
O=C(C[N+]12CCCc3cccc(c31)CCC2)c1ccc2ccc3cccc4ccc1c2c34	FEN1 inhibitor 45µM (no result: Pol eta inh, WRN inhibitor, Pol beta inh)
Cc1ccccc1Cn1c(=O)n(Cc2ccco2)c(=O)c2sc3ccccc3c21	none (no result: WRN inhibitor)
Cc1c(CC(=O)N[C@@H](C)C(=O)O)c(=O)oc2c(C)c3occ(-c4ccccc4)c3cc12	POLK inh inconclusive, Pol iota inh inconclusive
Cc1ccc(NC(=O)CS(=O)(=O)c2nc(-c3ccc(C)cc3)cn2-c2ccc(C)cc2)cc1	Pol iota inh inconclusive (no result: WRN inhibitor)
CC(=O)OC[C@H]1O[C@@H](n2ncc(=O)[nH]c2=O)[C@H](OC(C)=O)[C@@H]1OC(C)=O	none
CC1CCC(C(=O)NNC(=O)c2cc(-c3ccco3)[nH]n2)CC1 (configuration not stated)	none
COc1cc(NC(=O)Cn2c(=O)n(CC(=O)NCCc3ccc(OC)c(OC)c3)c(=O)c3sccc32)cc(OC)c1	Pol eta inh inconclusive (no result: WRN inhibitor)
Cc1cccc(OCC(=O)NCC(=O)N=Nc2c(O)[nH]c3ccc([N+](=O)[O-])cc23)c1	Pol eta inh inconclusive, Pol beta inh 45µM
O=C(COC(=O)/C=C/c1ccco1)Nc1ccccc1	Pol eta inh inconclusive, Pol beta inh 22µM, Pol iota inh inconclusive
COc1ccccc1C(=O)NC(=O)COC(=O)c1nccnc1N	Pol eta inh 18µM (no result: Pol beta inh)
COc1ccc(-c2cc(C(F)(F)F)nc(S(=O)(=O)CCCC(=O)Nc3ccccc3C(F)(F)F)n2)cc1OC	Pol beta inh inconclusive (no result: WRN inhibitor)
COc1cc(/C=N/NC(=O)c2sc(N)c(C#N)c2C)cc(Br)c1O	Pol eta inh inconclusive, Pol iota inh inconclusive
CNS(=O)(=O)c1ccc2nc(NC(=O)/C=C/c3ccco3)sc2c1	POLK inh inconclusive, Pol beta inh inconclusive, Pol iota inh 50µM
O=[N+]([O-])c1ccc(N=Nc2c(Cl)cc(O)cc2Cl)cc1	none
C#CCOCCOCCOCCNc1nc(N2CCN(C(=O)CCCCCCCCCCNC(=O)Cn3cc(CCCCCN)nn3)CC2)nc(N2CCN(C(=O)CCCCCCCCCCNC(=O)[C@H]([C@@H](C)CC)n3cc(CCCCN=C(N)N)nn3)CC2)n1	Pol eta inh 79.4µM, FEN1 inhibitor 20µM, WRN inhibitor 31.6µM, Pol iota inh inconclusive (no result: Pol beta inh)
